POLH inh: DNA polymerase eta (human) inhibition. Q9Y253. recombinant Pol eta, fluorescent DNA replication assay. Potency, µM (series often up to 114 µM), for inactives: top-dose activity change, negative = inhibition, most hits filed as inhibitors. hit rate 1.2% among 390,000. AID 588591; note: % is set by controls: 0 for no effect and ±100 for the full control effect
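Pol eta at 10 nM preincubated with compounds 15 min at room temperature; reaction started with fluorescent substrate (50 nM final) and read kinetically at 0 and 10 min.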
POLB inh: inhibitors of human DNA polymerase beta | P06746 | Pol beta primer extension/strand displacement, fluorescence kinetic | Potency, µM (highest dose often 114 µM), without a hit: at the highest dose activity change, negative = inhibition, hits mostly inhibitors | hit rate 1.3% among 340,000 | AID 485314; note: % is set by controls: 0 for no effect and ±100 for the full control effect
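Kinetic readout of DNA synthesis with strand displacement by Pol beta. Compound and 10 nM enzyme sit 15 min at room temperature; 50 nM substrate starts the reaction, read immediately and at 10 min.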
APE1 inh: inhibitors of human APE1 endonuclease; hit rate 0.35% among 350,000; Potency, µM (doses to about 65.8 µM), inactives show top-dose activity change, negative = inhibition, usual class: inhibitors; P27695; AID 2517; recombinant APE1, TAMRA/BHQ-2 abasic DNA cleavage fluorescence;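 note: plate controls were vehicle for no effect and reference inhibitor for full effect; nearly all actives have a fitted effect of over 55% in size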
Target sequence (P27695 whole entry, looked up): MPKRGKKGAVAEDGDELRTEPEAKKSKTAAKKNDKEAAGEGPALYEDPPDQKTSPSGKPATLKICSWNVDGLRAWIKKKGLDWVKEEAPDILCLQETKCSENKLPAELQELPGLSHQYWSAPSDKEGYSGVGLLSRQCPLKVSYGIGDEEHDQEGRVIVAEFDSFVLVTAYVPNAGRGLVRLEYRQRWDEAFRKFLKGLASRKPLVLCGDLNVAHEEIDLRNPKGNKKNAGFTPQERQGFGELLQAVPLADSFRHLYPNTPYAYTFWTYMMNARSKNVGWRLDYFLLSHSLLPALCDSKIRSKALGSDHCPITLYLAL
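Step 1: APE1 (0.75 nM) with compound, 15 min RT. Step 2: add 50 nM fluorophore/quencher THF duplex. Step 3: three fluorescence reads 60 s apart (525/598 nm); read 3 minus read 1 = reaction progress.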
POLI inh: blocks human DNA polymerase iota activity; Potency, µM (highest dose often 115 µM), without a hit: at the highest dose activity, negative = inhibition, actives largely listed as inhibitors; AID 588590; Pol iota fluorescent replication assay, 10 min; hit rate 1% among 390,000
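Fluorescent replication assay read twice, at 0 min and 10 min after adding 50 nM (final) substrate. Enzyme (10 nM) and compounds were first incubated 15 min at room temperature; enzyme-free buffer wells were negative controls.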
Pol kappa inh: DNA polymerase kappa (human) inhibition; hit rate 0.53% among 400,000; purified Pol kappa, fluorescent DNA synthesis assay, 10 min; AID 588579; Potency, µM (series often up to 107 µM), for inactives: at the top dose activity, negative = inhibition, usual class: inhibitors; note: % is set by controls: 0 for no effect and ±100 for the full control effect
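Enzyme at 10 nM met test compounds for 15 min at room temperature. Substrate addition (50 nM final) began the reaction, which was monitored by fluorescence at 0 and 10 min.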
GLS inhibitor: blocks human kidney-isoform glutaminase activity | O94925 | AID 624170 | Potency, µM (highest dose often 45.5 µM), for the others: at the top dose activity change, negative = inhibition, actives largely listed as inhibitors | GLS enzymatic activity, qHTS titration | hit rate 0.21% among 410,000; note: % is set by controls: 0 for no effect and ±100 for the full control effect
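Human kidney-isoform GLS in 45 mM KH2PO4 pH 8.2, 0.02% Tween-20, with compound, started with 1mM L-Glutamine (added stock). Glutamate oxidase/HRP/Amplex red coupled fluorescence read at start and after 30 min at RT.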
* hit, by the source's call; ? = inconclusive; . = no result shown; [ ] = dose if it differs, or a comment. Most compounds without a hit are left out; they make up all but 2.4% or so of the library. Calls come from the whole dose curve; as a rule, active = well fitted curve in the direction sought with a large enough effect; inconclusive = small, poorly fitted or top-dose-only effect, or another doubt; inactive = no such curve, though single readings can be large; an effect the other way counts as inactive or inconclusive. Potency is the fitted concentration of half-maximal effect.

SMILES	POLH inh	POLB inh	APE1 inh	POLI inh	Pol kappa inh	GLS inhibitor
Cc1oc(-c2cccc(Cl)c2)nc1CS(=O)(=O)CC(=O)NC(C)CCc1ccccc1 (stereo unspecified)	-8%	-6%	.	89µM*	-8%	0%
CN1CCCc2cc(C=O)ccc21	-7%	3%	3%	14%	-7%	20%
NC(=O)CC(NC(=O)Cc1ccc(Cl)cc1)c1ccc(NCCN2CCOCC2)c([N+](=O)[O-])c1 (stereo unspecified)	0%	-2%	28%	2%	15%	-4%
O=C(CSc1nc2ccccc2c(=O)n1Cc1ccc(C(=O)NC2CC2)cc1)NCc1ccco1	?	79µM*	-4%	?	-34%	.
O=C(NC1CCCCC1)C(c1ccccn1)N(C(=O)c1csnn1)c1ccccc1 (stereo unspecified)	-19%	39%	-1%	54%	3%	4%
COc1cc(OC)c(/C=C2\SC(=O)N(CC(=O)Nc3ccccc3F)C2=O)c(OC)c1	-7%	29%	32%	8%	-6%	-1%
O=C1C2C3C=CC(C3)C2C(=O)N1CNc1ccc(O)cc1 (stereo unspecified)	.	40µM*	?	.	.	.
CCOC(=O)c1cc(-c2ccco2)nc2c1c(C)nn2-c1cccc(Cl)c1	?	28µM*	8%	9%	-5%	1%
Cc1cccc(C)c1Nc1nn2c(=O)c3cc4c(cc3nc2s1)OCO4	-13%	-17%	.	-17%	-7%	-3%
CCC(CC)NC(=O)Cc1ccc(S(=O)(=O)N2CCOCC2)s1	10µM*	?	-9%	?	-19%	1%
Cc1[nH]n(-c2ccccc2)c(=O)c1C(c1ccc(O)c([N+](=O)[O-])c1)c1c(C)[nH]n(-c2ccccc2)c1=O	28µM*	.	.	?	-32%	-17%
N#C/C(=C/c1ccc(O)c(O)c1)c1nc2ccccc2[nH]1	3.2µM*	?	-32%	?	10µM*	?
COc1ccc(OC)c(NC(=O)CSc2ccc(-c3ccco3)nn2)c1	?	25µM*	3%	25µM*	?	1%
O=c1c2c([N+](=O)[O-])cc([N+](=O)[O-])cc2sn1-c1ccc(Br)cc1	-8%	15%	-3%	1%	-8%	11µM*
CC(C)(C)c1csc(NNC(=O)c2ccc(Br)cc2)n1	-9%	21%	-2%	59%	-19%	5µM*
O=C(c1ccc2c(c1)C(=O)N(Cc1ccco1)C2=O)N1CCOCC1	-10%	14%	-1%	-14%	0%	5%
O=C1/C(=C/c2ccncc2)SC(=S)N1Nc1ccccc1	-1%	-2%	-5%	?	-6%	8.9µM*
CCOC(=O)[C@]12CCC=C1N(Cc1ccc(Cl)cc1Cl)C(=O)[C@H](CC(=O)N1CCCCC1)C2	.	.	.	.	.	-1%
COc1cccc2sc(Nc3nnc(-c4cccs4)o3)nc12	-11%	1%	-5%	-3%	-12%	8%
CCn1c(=S)[nH]c2scc(-c3cccs3)c2c1=O	-3%	-1%	-9%	-17%	-17%	1%
CC(=O)NCC1CCN(C(=O)C2CCC(=O)N(CCc3cccc(F)c3)C2)CC1 (stereo unspecified)	-22%	25%	16%	21%	-14%	-3%
COc1ccc(-c2nc3sc(CCNC(=O)C(=O)Nc4ccc(OC)c(OC)c4)c(C)n3n2)cc1	8%	23%	.	5%	-6%[60.1 µM]	3%
CS(=O)(=O)N(CC(=O)NCCSCc1ccccc1Cl)c1ccccc1F	-15%	40%	1%	0%	9%	-2%
COc1cc2c(-c3ccc4cc[nH]c4c3)c(-c3ccc(C#N)cc3)oc(=O)c2cc1OC	-1%	.	10%	23%	-4%	-5%
O=C(CCc1ccc(O)c(O)c1)N/N=C/c1ccc2c(c1)OCO2	0%	71µM*	2%	79µM*	?	?
SMILES	POLH inh	POLB inh	APE1 inh	POLI inh	Pol kappa inh	GLS inhibitor
CC1(C(=O)Nc2cnc3ccccc3c2)CCN1CCc1ccccc1 (stereo unspecified)	.	.	.	.	.	15%
COC(=O)CCNC(=O)Cc1ccc(S(=O)(=O)N2CCCCC2)s1	79µM*	.	-4%	?	-18%	0%
COc1ccccc1CNC(=O)/C=C/c1ccc(Br)o1	-10%	8.9µM*	14%	?	-20%	2%
Cc1ccc2cc3cc(C(=O)NCc4ccco4)oc3nc2c1	?	79µM*	10%	?	?	18%
Cc1nnc(Sc2cc(C(=O)NCc3ccco3)c3ccccc3n2)s1	?	22µM*	-20%	?	-12%	-1%
O=C1OCc2ccc(NC(=O)c3ccccc3C(=O)O)cc21	-6%	4%	29%	-30%	-3%	7%
Cc1ccc(CN2CC(C(=O)Nc3cc(S(C)(=O)=O)ccc3Cl)CC2=O)cc1 (stereo unspecified)	?	14µM*	14%	-10%	-17%	0%
O=C(O)c1ccc2noc(-c3ccccc3)c2c1	?	2%	-4%	?	-13%	?
CCOc1ccc(NS(=O)(=O)c2ccc3[nH]cc(C(=O)NC4CCCC4)c(=O)c3c2)cc1	-5%	?	.	?	-33%	-2%
N=c1c(S(=O)(=O)c2ccccc2)cc2c(=O)n3ccccc3nc2n1Cc1ccco1	?	18µM*	-1%	?	-15%	14%
CCCNc1c(NC(=O)c2ccc3c(c2)OCO3)c(=O)oc2ccccc12	-3%	-17%	6%	24%	-1%	-7%
COc1ccc2cc3cc(C(=O)NC4CC4)sc3nc2c1	-3%	79µM*	5%	-20%	-4%	-5%
Cc1cc(C(=O)CSc2nnc(-c3ccccc3)n2-c2ccccc2)c(C)n1-c1ncn[nH]1	20µM*	40µM*	1%	?	?	?
Cc1ccc2cc(C)c3nnc(SCC(=O)NCc4ccco4)n3c2c1	-19%	45µM*	?	?	?	-15%
COc1cc2nc(NCCCN3CCN(C)CC3)n3nc(-c4ccccc4)nc3c2cc1OC	?	25µM*	10%	?	?	7%
O=C1CCn2c1c(O)c1ccccc1c2=O	8%	.	.	?	-23%	22%
c1ccc(C2CC(c3cccs3)=NN2c2ccccc2)cc1 (stereo unspecified)	-18%	?	-4%	-23%	-26%	12%
C[C@@H]1CN([C@H](C)CO)S(=O)(=O)c2ccc(Br)cc2O[C@@H]1CN(C)Cc1ccc(-c2ccccc2)cc1	-20%	.	.	.	.	-9%
Cc1ccc(NC(=O)N/C=C/c2ccco2)cc1	50µM*	22µM*	?	20µM*	50µM*	-16%
